Assay results as given in PubChem BioAssay (Tox21).
“And” between values parts separate entries of the source, which are not always exact repeats. Equal values may be shown once. Results filed as inconclusive are left out. A call without a number means that no potency is given here. The source holds several records for some structures; these can differ, active in one and inactive in another. The source made the active and inactive calls. The call rests on the fitted dose curve; in most records, active means well fitted activation curve with a large enough effect in the repeat runs; inconclusive means weak or mixed curves; inactive means flat fitted curve, though single readings scatter.
Potency means the concentration at half of the fitted maximal effect.

Test: A CellTox Green Cytotoxicity Assay to monitor cytotoxicity in HEK293 cells - 32 hour (AID 1224881); further: nearly all actives have a fitted effect of over 40% in size
Settings: CellTox Green fluorescence; series mostly up to 76.8 µM; cytotoxicity increase: at the top concentration
Source text: National Center for Advancing Translational Sciences [NCATS]
NIH Chemical Genomics Center [NCGC]
U.S. Environmental Protection Agency [EPA]
National Institutes of Environmental Health Sciences [NIEHS]
National Toxicology Program [NTP]
Cell-based models are critical for drug discovery. Determining the natural cytotoxic effects resulting from test compounds is an essential research activity. A CellTox Green Cytotoxicity Assay to monitor cytotoxicity in real time of continues cell culture during 40 hours of the compound treatment was used to screen Tox21 10K library compounds in Hek293 cells. CellTox Green Cytotoxicity Assay is a nonlytic, homogeneous, biofluorescent method to measure cytotoxicity in cell culture after experimental manipulation. The assay system uses a proprietary asymmetric cyanine dye that is excluded from viable cells but preferentially stains the dead cell's DNA. […] Viable cells produce no appreciable increases in fluorescence. Therefore, the fluorescence signal produced by the binding interaction with dead cell DNA is proportional to cytotoxicity.
The mixture of Hek293 cell suspension and reagents were dispensed at 600cells/6 ul/well in 1536-well tissue culture treated black solid bottom plates using a Multidrop dispenser. After the assay plates were incubated at a 37 C/5% CO2 incubator for 5 hours, 23 nL of compounds dissolved in DMSO, positive and negative controls was transferred to the assay plate by a pintool work station. The plates were incubated at 37 C for 40 hours. The fluorescence intensity were measured at 0h, 8h, 16h, 24h, 32h and 40h time points using ViewLux plate reader during compound treatment.
For CC(=O)Oc1ccc(C(c2ccc(OC(C)=O)cc2)c2ccccn2)cc1, the Potency was “inactive”.
For O=C(CCCN1CCC(O)(c2ccc(Cl)cc2)CC1)c1ccc(F)cc1, the Potency was 49 µM (active) and inactive.
In the case of Nc1ccc(N)c(Cl)c1, the Potency is reported as “inactive and 27.5 µM (active)”.
With ClC/C=C/CCl the Potency was “inactive”.
In the case of IC(I)I, the Potency is reported as “inactive”.
In the case of Clc1ccc(Sc2cc(Cl)c(Cl)cc2Cl)cc1, the Potency is reported as “inactive”.
In the case of C=C1C[C@H]2[C@@H]3C=C(C)C4=CC(=O)CC[C@]4(C)[C@H]3CC[C@]2(C)[C@@]1(OC(C)=O)C(C)=O, the Potency is reported as “inactive”.
With [O-]/[N+](=N\O)c1ccccc1 the Potency was “inactive”.
In the case of C=CN1CCCC1=O, the Potency is reported as “inactive”.
With CC(C)[C@@H]1CC[C@@H](C)CC1=O the “cytotoxicity increase” value was -0.908% (inactive).
In the case of CCOC(=O)C(C)Oc1ccc(Oc2cnc3cc(Cl)ccc3n2)cc1 (stereo not given), the Potency is reported as “inactive”.
With Cc1ccc(S(=O)(=O)NCl)cc1 the Potency was “inactive”.
For CC/C(=C(/CC)c1ccc(O)cc1)c1ccc(O)cc1, the Potency was “inactive”.
In the case of C[C@]12C=CC(=O)C=C1CC[C@H]1[C@@H]3C[C@@H](O)[C@](O)(C(=O)CO)[C@@]3(C)C[C@H](O)[C@@]12F, the Potency is reported as “inactive”.
With CCCCCCCCCCCCO the Potency was “inactive”.
With CN(Cc1cnc2nc(N)nc(N)c2n1)c1ccc(C(=O)N[C@@H](CCC(=O)O)C(=O)O)cc1 the Potency was “inactive”.
In the case of C=CCOC(=O)C(=C)C, the “cytotoxicity increase” value is reported as -25.9% (inactive).
With Cc1ccc(/C(=C\CN2CCCC2)c2ccccn2)cc1 the Potency was “inactive”.
With Cc1ccc(S(=O)(=O)O)cc1C the Potency was “inactive”.
In the case of CCCCCC=O, the Potency is reported as “inactive”.
With C=C[C@H]1CN2CC[C@H]1C[C@@H]2[C@@H](O)c1ccnc2ccc(OC)cc12 the Potency was “inactive”.
In the case of O=C(O)COCCN1CCN(C(c2ccccc2)c2ccc(Cl)cc2)CC1 (stereo not given), the Potency is reported as “inactive”.
In the case of Oc1ccc(C(c2ccc(O)cc2)C(Cl)(Cl)Cl)cc1, the Potency is reported as “inactive”.
With CCc1cccc2c3c([nH]c12)C(CC)(CC(=O)O)OCC3 (stereo not given) the Potency was “inactive”.
In the case of Cc1ccc([N+](=O)[O-])c(C)c1, the Potency is reported as 30.9 µM (active) and inactive.
With CCCOCCO the Potency was “inactive”.
For Cc1ccc(C)c(O)c1, the Potency was “inactive”.
In the case of CC[C@]12CCCN3CCc4c(n(c5ccccc45)[C@@](O)(C(=O)OC)C1)[C@@H]32, the Potency is reported as “inactive”.
With C=C[C@H]1CN2CC[C@H]1C[C@H]2[C@H](O)c1ccnc2ccc(OC)cc12 the Potency was “inactive”.
With CCC(Cc1c(I)cc(I)c(N)c1I)C(=O)O (stereo not given) the Potency was “inactive”.
In the case of Nc1cc(Cl)c(N)c(Cl)c1, the Potency is reported as “inactive”.
In the case of CC(=O)[C@@]1(O)CC[C@H]2[C@@H]3C[C@H](C)C4=CC(=O)C=C[C@]4(C)[C@@]3(F)[C@@H](O)C[C@@]21C, the Potency is reported as “inactive”.
With CC(=O)Oc1c(C)c(C)c2c(c1C)CC[C@@](C)(CCC[C@H](C)CCC[C@H](C)CCCC(C)C)O2 the Potency was “inactive”.
In the case of O=S1(=O)CCCO1, the Potency is reported as “inactive”.
With c1ccc2ncccc2c1 the Potency was “inactive”.
In the case of NCCS(=O)(=O)O, the Potency is reported as “inactive”.
For C1CN(SSN2CCOCC2)CCO1, the Potency was 48.5 µM (active) and inactive.
For O=C(O)CCCC(=O)O, the Potency was “inactive”.
With CC(C)[N+](C)(CCOC(=O)C1c2ccccc2Oc2ccccc21)C(C)C the Potency was “inactive”.
With CC(C)(C)c1cccc(C(C)(C)C)c1O the Potency was 53.7 µM (active) and inactive.
